# Assay results from PMC7862700, “An all-to-all approach to the identification of sequence-specific readers for epigenetic DNA modifications on cytosine”.
# Legend:
# Assay in all cases: DAPPL (digital affinity profiling via proximity ligation, sequencing); 10 mM Tris-HCl pH 7.5, 50 mM NaCl, 1 mM DTT, 4% glycerol, room temperature, 30 min; GST-TFs on glutathione beads, 16-mer random dsDNA library, 0.1% formaldehyde crosslink after washing; high values mean tight binding
# [1] = target: T1, FLI1 (Homo sapiens, UniProt Q01543 1-452); conditions: protein: recombinant; tags: N-terminal GST; dsDNA, one strand shown
# T1 sequence: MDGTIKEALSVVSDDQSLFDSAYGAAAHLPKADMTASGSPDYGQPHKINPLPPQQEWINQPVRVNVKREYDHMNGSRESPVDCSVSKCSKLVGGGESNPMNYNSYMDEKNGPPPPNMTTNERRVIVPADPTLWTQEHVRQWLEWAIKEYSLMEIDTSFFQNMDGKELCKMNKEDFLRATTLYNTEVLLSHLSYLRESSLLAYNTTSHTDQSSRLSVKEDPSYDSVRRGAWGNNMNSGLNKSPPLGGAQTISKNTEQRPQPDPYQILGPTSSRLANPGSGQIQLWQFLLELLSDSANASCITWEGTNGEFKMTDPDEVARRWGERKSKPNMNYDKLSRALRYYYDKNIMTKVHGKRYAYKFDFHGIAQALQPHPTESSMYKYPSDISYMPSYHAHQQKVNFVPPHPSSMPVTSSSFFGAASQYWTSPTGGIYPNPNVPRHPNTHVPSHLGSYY
# Procedure, shortened: (§1)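 A tag-only sample was pooled with DNA-barcoded human transcription factors that had been expressed in yeast as GST fusions and captured on glutathione beads. The pools were incubated for 30 min at room temperature with 200 nmole of a random double-stranded 16-mer DNA library in Tris/NaCl/DTT/glycerol buffer, then washed, crosslinked with 0.1% formaldehyde, proximity-ligated (BsaI/T4 ligase, 1 h, 37 °C), PCR-amplified and sequenced on an Illumina NextSeq500. Binding signal is each hexamer's read frequency for a factor divided by its frequency for the tag-only sample.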
# [2] = target: T2, ELK1 (Homo sapiens, UniProt P19419 1-428); conditions: protein: recombinant; tags: N-terminal GST; dsDNA, one strand shown
# T2 sequence: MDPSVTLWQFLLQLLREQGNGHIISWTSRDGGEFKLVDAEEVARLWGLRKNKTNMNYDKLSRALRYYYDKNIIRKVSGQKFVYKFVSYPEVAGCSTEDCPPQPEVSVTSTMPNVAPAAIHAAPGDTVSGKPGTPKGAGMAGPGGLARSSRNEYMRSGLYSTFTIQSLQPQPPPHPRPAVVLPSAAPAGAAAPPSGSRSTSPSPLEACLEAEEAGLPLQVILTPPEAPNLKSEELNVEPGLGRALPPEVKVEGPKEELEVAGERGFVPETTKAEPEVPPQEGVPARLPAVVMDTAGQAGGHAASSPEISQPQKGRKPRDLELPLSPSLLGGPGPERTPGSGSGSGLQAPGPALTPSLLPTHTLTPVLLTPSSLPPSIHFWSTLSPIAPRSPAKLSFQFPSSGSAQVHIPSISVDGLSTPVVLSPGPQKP
# Procedure, shortened: as §1
# [3] = target: T3, GABPA (Homo sapiens, UniProt Q06546 1-454); conditions: protein: recombinant; tags: N-terminal GST; dsDNA, one strand shown
# T3 sequence: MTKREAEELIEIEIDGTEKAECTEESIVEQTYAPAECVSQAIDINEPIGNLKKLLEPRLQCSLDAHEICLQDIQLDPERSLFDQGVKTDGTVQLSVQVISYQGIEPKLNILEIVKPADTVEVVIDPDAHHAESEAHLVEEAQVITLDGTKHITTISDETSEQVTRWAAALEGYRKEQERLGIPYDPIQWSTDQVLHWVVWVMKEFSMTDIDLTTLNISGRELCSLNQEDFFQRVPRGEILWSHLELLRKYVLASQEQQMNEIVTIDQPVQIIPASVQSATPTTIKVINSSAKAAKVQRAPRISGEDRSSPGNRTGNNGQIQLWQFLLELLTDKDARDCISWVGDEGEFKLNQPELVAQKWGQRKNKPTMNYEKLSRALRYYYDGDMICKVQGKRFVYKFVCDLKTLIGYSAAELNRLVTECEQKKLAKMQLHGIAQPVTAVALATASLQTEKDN
# Procedure, shortened: as §1
# [4] = target: T4, ERG (Homo sapiens, UniProt P11308 1-479); conditions: protein: recombinant; tags: N-terminal GST; dsDNA, one strand shown
# T4 sequence: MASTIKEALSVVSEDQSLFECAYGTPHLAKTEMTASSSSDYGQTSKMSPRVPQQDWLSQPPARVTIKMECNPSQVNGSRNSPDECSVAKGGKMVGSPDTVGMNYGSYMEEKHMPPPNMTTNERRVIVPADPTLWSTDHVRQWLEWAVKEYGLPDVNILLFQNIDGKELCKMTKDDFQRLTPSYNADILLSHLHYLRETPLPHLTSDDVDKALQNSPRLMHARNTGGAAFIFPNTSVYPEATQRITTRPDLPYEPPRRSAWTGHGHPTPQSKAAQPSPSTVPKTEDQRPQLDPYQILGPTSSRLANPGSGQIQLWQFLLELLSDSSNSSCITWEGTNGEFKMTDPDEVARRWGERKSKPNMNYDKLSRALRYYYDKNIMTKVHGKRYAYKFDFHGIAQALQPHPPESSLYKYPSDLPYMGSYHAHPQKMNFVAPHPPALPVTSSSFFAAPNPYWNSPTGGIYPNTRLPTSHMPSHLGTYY
# Procedure, shortened: as §1
# [5] = target: ELF1 (Homo sapiens, UniProt P32519 1-619); conditions: protein: recombinant; tags: N-terminal GST; dsDNA, one strand shown
# Sequence of ELF1 (P32519 whole entry): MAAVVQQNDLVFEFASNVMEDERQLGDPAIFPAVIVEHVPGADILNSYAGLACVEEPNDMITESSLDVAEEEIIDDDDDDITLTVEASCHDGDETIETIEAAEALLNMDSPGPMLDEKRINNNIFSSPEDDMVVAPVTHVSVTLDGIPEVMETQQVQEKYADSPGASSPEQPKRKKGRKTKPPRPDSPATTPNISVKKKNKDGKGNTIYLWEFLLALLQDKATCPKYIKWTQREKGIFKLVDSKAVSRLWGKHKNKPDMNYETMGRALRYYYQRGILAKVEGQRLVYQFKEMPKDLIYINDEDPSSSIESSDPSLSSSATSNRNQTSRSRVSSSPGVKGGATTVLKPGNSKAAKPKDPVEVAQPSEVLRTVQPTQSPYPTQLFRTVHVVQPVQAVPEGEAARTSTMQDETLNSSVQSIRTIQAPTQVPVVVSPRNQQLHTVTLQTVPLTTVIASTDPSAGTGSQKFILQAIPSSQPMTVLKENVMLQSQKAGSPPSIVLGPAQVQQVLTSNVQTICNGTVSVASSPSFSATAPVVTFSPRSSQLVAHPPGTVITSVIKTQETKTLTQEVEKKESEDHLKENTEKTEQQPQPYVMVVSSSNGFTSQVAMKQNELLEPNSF
# Procedure, shortened: as §1
# [6] = target: T5, EHF (Homo sapiens, UniProt Q9NZC4 1-300); conditions: protein: recombinant; tags: N-terminal GST; dsDNA, one strand shown
# T5 sequence: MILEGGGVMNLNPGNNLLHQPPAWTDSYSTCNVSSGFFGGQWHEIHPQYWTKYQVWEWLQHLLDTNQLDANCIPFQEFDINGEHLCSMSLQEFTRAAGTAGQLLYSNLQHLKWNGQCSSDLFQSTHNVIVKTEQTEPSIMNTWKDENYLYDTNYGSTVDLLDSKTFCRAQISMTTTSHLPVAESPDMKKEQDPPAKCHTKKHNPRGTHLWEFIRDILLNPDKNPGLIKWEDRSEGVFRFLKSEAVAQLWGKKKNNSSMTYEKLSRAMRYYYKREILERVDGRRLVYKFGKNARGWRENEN
# Procedure, shortened: as §1
# [7] = target: SPI1 (Homo sapiens, UniProt P17947 1-270); conditions: protein: recombinant; tags: N-terminal GST; dsDNA, one strand shown
# Procedure, shortened: as §1
# [8] = target: SPIB (Homo sapiens, UniProt Q01892 1-262); conditions: protein: recombinant; tags: N-terminal GST; dsDNA, one strand shown
# Sequence of SPIB (Q01892 whole entry): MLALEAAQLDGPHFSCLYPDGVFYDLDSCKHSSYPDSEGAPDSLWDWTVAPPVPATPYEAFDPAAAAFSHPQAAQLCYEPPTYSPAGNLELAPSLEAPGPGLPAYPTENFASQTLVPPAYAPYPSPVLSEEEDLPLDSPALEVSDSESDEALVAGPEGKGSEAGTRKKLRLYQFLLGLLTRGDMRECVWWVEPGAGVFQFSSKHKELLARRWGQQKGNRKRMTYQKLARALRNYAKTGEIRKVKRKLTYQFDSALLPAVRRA
# Procedure, shortened: as §1
# [9] = target: T6, ELK3 (Homo sapiens, UniProt P41970 1-407); conditions: protein: recombinant; tags: N-terminal GST; dsDNA, one strand shown
# T6 sequence: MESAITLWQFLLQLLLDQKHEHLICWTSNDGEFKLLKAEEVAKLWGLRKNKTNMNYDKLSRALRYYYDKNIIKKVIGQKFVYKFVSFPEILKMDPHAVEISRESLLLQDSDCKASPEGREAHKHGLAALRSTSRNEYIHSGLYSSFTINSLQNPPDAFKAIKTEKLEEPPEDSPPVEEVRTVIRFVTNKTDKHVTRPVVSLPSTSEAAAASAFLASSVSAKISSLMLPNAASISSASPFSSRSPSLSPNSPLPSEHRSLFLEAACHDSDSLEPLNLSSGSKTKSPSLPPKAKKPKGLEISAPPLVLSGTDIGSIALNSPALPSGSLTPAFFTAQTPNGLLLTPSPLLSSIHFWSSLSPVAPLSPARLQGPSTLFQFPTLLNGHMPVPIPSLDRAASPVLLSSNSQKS
# Procedure, shortened: as §1
# [10] = target: T7, FEV (Homo sapiens, UniProt Q99581 1-238); conditions: protein: recombinant; tags: N-terminal GST; dsDNA, one strand shown
# T7 sequence: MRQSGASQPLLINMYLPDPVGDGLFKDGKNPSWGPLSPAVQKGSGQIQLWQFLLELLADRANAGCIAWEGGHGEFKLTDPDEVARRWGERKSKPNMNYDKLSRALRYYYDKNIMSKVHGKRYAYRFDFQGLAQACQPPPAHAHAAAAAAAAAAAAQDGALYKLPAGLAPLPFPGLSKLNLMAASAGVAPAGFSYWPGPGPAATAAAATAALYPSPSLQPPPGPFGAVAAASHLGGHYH
# Procedure, shortened: as §1
# [11] = target: ETV5 (Homo sapiens, UniProt P41161 1-510); conditions: protein: recombinant; tags: N-terminal GST; dsDNA, one strand shown
# Sequence of ETV5 (P41161 whole entry): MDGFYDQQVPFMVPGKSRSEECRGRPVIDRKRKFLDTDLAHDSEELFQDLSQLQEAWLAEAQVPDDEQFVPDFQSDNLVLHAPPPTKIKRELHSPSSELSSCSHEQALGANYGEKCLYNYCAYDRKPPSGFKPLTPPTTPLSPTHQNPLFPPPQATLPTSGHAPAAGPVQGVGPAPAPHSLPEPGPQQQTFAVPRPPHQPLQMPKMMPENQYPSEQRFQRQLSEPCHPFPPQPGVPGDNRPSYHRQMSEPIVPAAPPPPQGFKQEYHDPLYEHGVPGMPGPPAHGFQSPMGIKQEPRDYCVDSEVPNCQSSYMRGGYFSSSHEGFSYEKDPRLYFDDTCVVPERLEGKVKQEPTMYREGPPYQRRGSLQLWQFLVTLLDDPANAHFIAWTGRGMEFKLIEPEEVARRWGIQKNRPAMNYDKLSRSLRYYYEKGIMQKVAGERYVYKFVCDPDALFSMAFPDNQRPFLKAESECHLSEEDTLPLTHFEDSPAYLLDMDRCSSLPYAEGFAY
# Procedure, shortened: as §1
# [12] = target: HSF1 (Homo sapiens, UniProt Q00613 1-529); conditions: protein: recombinant; tags: N-terminal GST; chain copies: 3; dsDNA, one strand shown
# Sequence of HSF1 (Q00613 whole entry): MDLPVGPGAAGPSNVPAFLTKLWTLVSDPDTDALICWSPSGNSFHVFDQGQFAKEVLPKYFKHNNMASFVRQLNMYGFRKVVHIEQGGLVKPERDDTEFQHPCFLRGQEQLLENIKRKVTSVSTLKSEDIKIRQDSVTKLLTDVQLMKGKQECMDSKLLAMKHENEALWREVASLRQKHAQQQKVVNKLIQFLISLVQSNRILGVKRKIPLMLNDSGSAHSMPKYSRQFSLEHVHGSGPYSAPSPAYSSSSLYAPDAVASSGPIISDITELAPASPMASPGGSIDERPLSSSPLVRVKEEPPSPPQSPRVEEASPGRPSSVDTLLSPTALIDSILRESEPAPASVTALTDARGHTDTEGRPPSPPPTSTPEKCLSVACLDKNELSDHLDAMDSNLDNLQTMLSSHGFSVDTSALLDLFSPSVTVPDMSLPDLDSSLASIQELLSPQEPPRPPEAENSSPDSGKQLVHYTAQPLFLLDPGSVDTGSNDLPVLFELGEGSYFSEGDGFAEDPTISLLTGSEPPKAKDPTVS
# Procedure, shortened: as §1
# [13] = target: T8, SPIC (Homo sapiens, UniProt Q8N5J4 1-248); conditions: protein: recombinant; tags: N-terminal GST; dsDNA, one strand shown
# T8 sequence: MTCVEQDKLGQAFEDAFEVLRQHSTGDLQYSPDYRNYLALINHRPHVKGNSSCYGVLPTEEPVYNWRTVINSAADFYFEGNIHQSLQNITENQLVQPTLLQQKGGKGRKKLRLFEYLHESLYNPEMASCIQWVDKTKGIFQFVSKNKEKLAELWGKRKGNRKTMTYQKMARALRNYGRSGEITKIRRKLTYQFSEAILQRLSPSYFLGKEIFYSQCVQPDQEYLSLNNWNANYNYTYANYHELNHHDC
# Procedure, shortened: as §1
# [14] = target: ELF4 (Homo sapiens, UniProt Q99607 1-663); conditions: protein: recombinant; tags: N-terminal GST; dsDNA, one strand shown
# Sequence of ELF4 (Q99607 whole entry): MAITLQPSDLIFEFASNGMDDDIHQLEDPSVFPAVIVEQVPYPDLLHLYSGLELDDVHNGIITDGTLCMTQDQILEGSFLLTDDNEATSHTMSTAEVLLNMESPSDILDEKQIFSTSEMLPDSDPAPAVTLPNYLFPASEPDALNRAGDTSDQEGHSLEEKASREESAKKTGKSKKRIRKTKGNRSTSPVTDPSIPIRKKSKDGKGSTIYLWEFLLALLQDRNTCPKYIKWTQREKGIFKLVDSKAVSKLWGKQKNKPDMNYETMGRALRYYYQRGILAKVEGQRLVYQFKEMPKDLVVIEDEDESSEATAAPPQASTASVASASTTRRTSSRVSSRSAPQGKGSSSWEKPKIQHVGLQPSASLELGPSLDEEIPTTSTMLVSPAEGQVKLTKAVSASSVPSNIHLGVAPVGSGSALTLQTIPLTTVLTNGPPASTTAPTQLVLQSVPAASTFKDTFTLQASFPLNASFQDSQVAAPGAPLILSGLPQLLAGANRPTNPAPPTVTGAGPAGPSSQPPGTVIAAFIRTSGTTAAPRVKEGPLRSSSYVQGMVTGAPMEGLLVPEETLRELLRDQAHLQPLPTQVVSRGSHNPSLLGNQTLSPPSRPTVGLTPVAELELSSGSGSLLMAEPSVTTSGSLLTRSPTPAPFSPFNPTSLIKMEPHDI
# Procedure, shortened: as §1
# [15] = target: T9, ELK4 (Homo sapiens, UniProt P28324-2 1-405); conditions: protein: recombinant; tags: N-terminal GST; dsDNA, one strand shown
# T9 sequence: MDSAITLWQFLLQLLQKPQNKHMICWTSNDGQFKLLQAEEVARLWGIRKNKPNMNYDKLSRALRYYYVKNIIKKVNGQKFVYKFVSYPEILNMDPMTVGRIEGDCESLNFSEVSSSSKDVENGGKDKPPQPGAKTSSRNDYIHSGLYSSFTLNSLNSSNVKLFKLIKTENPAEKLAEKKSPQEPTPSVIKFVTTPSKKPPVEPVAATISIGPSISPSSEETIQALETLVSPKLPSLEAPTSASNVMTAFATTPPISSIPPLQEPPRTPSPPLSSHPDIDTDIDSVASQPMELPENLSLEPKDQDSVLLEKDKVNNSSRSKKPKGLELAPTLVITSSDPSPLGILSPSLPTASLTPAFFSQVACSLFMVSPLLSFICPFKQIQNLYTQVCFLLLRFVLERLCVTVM
# Procedure, shortened: as §1
# [16] = target: T10, ETV2 (Homo sapiens, UniProt O00321 1-342); conditions: protein: recombinant; tags: N-terminal GST; dsDNA, one strand shown
# T10 sequence: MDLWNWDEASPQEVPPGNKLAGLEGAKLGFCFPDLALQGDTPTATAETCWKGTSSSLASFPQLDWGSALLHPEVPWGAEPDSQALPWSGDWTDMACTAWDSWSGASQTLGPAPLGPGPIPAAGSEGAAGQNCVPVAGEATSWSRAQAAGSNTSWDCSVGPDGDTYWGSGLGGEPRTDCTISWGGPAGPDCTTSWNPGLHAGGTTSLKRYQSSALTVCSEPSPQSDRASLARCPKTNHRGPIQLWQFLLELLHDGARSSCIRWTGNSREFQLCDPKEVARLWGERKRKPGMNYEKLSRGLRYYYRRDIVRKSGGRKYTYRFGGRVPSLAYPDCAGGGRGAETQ
# Procedure, shortened: as §1
# [17] = target: T11, ELF3 (Homo sapiens, UniProt P78545 1-371); conditions: protein: recombinant; tags: N-terminal GST; dsDNA, one strand shown
# T11 sequence: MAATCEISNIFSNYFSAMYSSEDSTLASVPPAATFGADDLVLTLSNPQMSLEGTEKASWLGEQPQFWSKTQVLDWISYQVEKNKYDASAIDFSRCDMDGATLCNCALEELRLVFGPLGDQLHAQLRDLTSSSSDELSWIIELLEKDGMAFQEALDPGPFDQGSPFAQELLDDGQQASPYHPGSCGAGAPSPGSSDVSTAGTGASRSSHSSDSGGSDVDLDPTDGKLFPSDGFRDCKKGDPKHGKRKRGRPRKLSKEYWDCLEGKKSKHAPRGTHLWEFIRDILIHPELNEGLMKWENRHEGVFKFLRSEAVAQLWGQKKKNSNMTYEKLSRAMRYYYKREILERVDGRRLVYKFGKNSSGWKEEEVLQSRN
# Procedure, shortened: as §1
# [18] = target: CRX (Homo sapiens, UniProt O43186 1-299); conditions: protein: recombinant; tags: N-terminal GST; dsDNA, one strand shown
# Sequence of CRX (O43186 whole entry): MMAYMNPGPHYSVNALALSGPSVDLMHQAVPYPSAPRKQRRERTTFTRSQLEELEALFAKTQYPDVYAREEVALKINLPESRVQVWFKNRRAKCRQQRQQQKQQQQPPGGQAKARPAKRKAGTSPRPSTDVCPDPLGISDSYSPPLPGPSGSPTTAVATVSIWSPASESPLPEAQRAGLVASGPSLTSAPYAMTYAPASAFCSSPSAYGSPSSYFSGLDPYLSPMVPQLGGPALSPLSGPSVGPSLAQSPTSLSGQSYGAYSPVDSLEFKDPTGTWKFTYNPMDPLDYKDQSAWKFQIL
# Procedure, shortened: as §1
# [19] = target: ETV1 (Homo sapiens, UniProt P50549 1-477); conditions: protein: recombinant; tags: N-terminal GST; dsDNA, one strand shown
# Sequence of ETV1 (P50549 whole entry): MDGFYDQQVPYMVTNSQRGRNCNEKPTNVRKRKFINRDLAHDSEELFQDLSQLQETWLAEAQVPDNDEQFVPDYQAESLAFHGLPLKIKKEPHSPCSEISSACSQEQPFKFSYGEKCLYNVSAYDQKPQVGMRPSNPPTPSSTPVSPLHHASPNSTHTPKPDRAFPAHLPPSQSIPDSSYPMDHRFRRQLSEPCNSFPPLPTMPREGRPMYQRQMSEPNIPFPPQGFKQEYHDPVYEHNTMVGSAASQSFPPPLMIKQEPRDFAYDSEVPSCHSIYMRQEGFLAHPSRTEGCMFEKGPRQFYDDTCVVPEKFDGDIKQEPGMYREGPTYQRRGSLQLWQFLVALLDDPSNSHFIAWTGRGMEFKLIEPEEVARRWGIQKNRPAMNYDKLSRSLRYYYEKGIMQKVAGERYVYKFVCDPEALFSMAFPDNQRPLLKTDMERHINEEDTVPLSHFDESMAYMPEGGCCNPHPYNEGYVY
# Procedure, shortened: as §1
sequence,measurement,setting,value
CCCGAA,binding signal,[1],"1.44 fold enrichment (6-mer frequency, TF over GST control)"
same,binding signal,[2],"1.26 fold enrichment (6-mer frequency, TF over GST control)"
same,binding signal,[3],"1.51 fold enrichment (6-mer frequency, TF over GST control)"
same,binding signal,[4],"1.18 fold enrichment (6-mer frequency, TF over GST control)"
same,binding signal,[5],"1.39 fold enrichment (6-mer frequency, TF over GST control)"
same,binding signal,[6],"1.3 fold enrichment (6-mer frequency, TF over GST control)"
same,binding signal,[7],"1.36 fold enrichment (6-mer frequency, TF over GST control)"
same,binding signal,[8],"1.27 fold enrichment (6-mer frequency, TF over GST control)"
same,binding signal,[9],"1.2 fold enrichment (6-mer frequency, TF over GST control)"
same,binding signal,[10],"1.37 fold enrichment (6-mer frequency, TF over GST control)"
same,binding signal,[11],"1.36 fold enrichment (6-mer frequency, TF over GST control)"
same,binding signal,[12],"2.56 fold enrichment (6-mer frequency, TF over GST control)"
same,binding signal,[13],"1.45 fold enrichment (6-mer frequency, TF over GST control)"
same,binding signal,[14],"1.37 fold enrichment (6-mer frequency, TF over GST control)"
same,binding signal,[15],"1.34 fold enrichment (6-mer frequency, TF over GST control)"
same,binding signal,[16],"1.29 fold enrichment (6-mer frequency, TF over GST control)"
same,binding signal,[17],"1.47 fold enrichment (6-mer frequency, TF over GST control)"
same,binding signal,[18],"1.61 fold enrichment (6-mer frequency, TF over GST control)"
same,binding signal,[19],"1.29 fold enrichment (6-mer frequency, TF over GST control)"
